# Laboratory results reported in the supplement of paper PMC6411743.
# ± gives the standard deviation of the averaged measurements. Targets with the largest changes are over-represented here; the source holds about 5,400 in all.
# Biological target: T1, UniProt Q92796-3|Q5JUW8|Q92796
# T1 sequence (whole entry): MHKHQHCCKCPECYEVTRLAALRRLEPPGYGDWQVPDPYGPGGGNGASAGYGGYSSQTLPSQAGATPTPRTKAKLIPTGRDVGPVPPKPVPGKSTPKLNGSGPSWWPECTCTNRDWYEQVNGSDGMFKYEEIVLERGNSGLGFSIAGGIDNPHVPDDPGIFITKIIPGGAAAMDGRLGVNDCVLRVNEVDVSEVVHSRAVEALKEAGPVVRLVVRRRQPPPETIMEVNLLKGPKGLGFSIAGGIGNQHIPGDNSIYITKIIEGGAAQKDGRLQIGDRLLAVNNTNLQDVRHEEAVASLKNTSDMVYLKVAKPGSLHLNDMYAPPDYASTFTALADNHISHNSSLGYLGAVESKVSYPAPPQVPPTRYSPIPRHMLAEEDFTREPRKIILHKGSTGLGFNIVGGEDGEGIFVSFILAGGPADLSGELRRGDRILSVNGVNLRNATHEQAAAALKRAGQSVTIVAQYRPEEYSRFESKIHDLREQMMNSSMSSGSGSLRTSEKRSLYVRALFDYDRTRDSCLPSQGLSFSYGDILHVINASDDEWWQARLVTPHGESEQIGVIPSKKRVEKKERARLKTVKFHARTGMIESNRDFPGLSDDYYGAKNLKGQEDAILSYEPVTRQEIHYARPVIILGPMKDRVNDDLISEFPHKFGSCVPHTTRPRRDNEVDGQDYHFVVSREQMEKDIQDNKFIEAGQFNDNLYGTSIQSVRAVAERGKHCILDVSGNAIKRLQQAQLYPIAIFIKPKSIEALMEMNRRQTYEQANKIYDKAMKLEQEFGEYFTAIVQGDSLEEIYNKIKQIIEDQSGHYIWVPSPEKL
# Assay: NP40-soluble protein abundance relative to vehicle (solubility fold change) (ratio); higher = more soluble protein in presence of GTP
# Procedure, shortened: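 Eight concentrations, 0.1 to 10 mM, were tested on Jurkat crude lysate for 10 min at room temperature and then 3 min at 37 °C, in three independent experiments. The lysate was solubilised with 0.8% NP40 and benzonase, ultracentrifuged, and the supernatant TMT-labelled for LC-MS/MS. Each value is the fold change against the detergent-processed vehicle in its own replicate, from vsn-normalised intensities.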
smiles,measurement,setting,value
Nc1nc2c(ncn2[C@@H]2O[C@H](COP(=O)(O)OP(=O)(O)OP(=O)(O)O)[C@@H](O)[C@H]2O)c(=O)[nH]1 [guanosine triphosphate],NP40-soluble protein abundance,concentration: 0.1mM,1.15 ± 0.034
same,NP40-soluble protein abundance,concentration: 0.5mM,1.17 ± 0.023
same,NP40-soluble protein abundance,concentration: 1mM,1.17 ± 0.037
same,NP40-soluble protein abundance,concentration: 2mM,1.17 ± 0.038
same,NP40-soluble protein abundance,concentration: 4mM,1.13 ± 0.03
same,NP40-soluble protein abundance,concentration: 6mM,1.12 ± 0.07
same,NP40-soluble protein abundance,concentration: 8mM,1.18 ± 0.018
same,NP40-soluble protein abundance,concentration: 10mM,1.14 ± 0.037
